Bioassay records deposited in PubChem by National Center for Advancing Translational Sciences (NCATS).
FLuc modulator = firefly luciferase modulation, counter-screen for miR-21 project; 360,000 tested, 6.9% active; Potency, µM (series often up to 57.5 µM), for inactives: top-dose activity change, negative = inhibition, actives largely listed as inhibitors; purified FLuc, Km substrates, luminescence inhibition; P08659;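 further: plate controls were vehicle for no effect and reference inhibitor for full effect; nearly all actives have a fitted effect of over 55% in size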
Target sequence (P08659 whole entry, looked up): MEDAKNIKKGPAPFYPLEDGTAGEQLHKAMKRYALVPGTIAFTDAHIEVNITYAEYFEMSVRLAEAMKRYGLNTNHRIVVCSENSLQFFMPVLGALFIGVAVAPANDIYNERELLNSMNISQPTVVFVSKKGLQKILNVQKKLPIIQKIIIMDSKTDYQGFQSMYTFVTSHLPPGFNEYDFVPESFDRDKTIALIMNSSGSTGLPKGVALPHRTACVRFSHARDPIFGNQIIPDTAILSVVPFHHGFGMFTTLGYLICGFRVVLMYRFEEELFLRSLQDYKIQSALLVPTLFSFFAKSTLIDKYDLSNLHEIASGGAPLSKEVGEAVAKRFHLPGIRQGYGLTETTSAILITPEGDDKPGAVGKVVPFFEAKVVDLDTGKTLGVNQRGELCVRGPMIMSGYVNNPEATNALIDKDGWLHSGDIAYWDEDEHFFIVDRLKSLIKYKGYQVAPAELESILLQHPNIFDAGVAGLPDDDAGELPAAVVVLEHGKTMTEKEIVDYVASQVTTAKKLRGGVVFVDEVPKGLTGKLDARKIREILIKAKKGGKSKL
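Purified P. pyralis luciferase (10nM final) with 10uM D-luciferin and 10uM ATP (Km levels) in 50mM Tris acetate pH 7.5, 10mM Mg acetate, 0.01% Tween-20, 0.05% BSA; qHTS 6-point titration, ~60 µM downward; luminescence read.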
ELG1 genotoxic = induces genotoxicity in HEK293T cells with luciferase-tagged ELG1 | HEK293T ELG1-luciferase reporter, luminescence, 16 h | Potency, µM (titrated, usually from 46 µM), inactives show top-dose activity change, positive = activation, hits mostly activators | 330,000 tested, 1.3% active | AID 504466; further: % of control where 0% means no effect; nearly all actives have a fitted effect of over 60% in size
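Quantitative HTS format in 1536-well plates. HEK293T ELG1-luciferase reporter cells receive test compound and are incubated 16 hr at 37 °C, 5% CO2; ONE-Glo added, 30 min room temperature, then luminescence read.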
Rab9 prom act = activators of Rab9 promoter; Huh7 Rab9 promoter-luciferase reporter, luminescence, 24 h; Potency, µM (titrated, usually from 9.22 µM), without a hit: at the highest dose activation, negative = inhibition, usual class: activators; 320,000 tested, 2.8% active; further: % of control where 0% means no effect; nearly all actives have a fitted effect of over 60% in size
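Huh7 reporter line, Rab9 promoter upstream of luciferase. Compound exposure 24 h at 37 °C in reduced-serum medium with 10% FBS. Read-out: luminescence.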
NPC1 prom act = activates the NPC1 promoter; Huh7 NPC1 promoter luciferase reporter, 24 h; Potency, µM (highest dose often 9.22 µM), inactives show top-dose activation, actives largely listed as activators; 320,000 tested, 2.4% active; AID 485313; further: % of control where 0% means no effect; nearly all actives have a fitted effect of over 60% in size
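Quantitative HTS used a cell-based reporter: Huh7 cells stably bearing the NPC1 promoter upstream of luciferase were treated with compounds for 24 h, and promoter activation was read as luminescence.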
SMN2 splice up = enhancers of SMN2 splice variant expression | 210,000 tested, 2.8% active | AID 1458 | HEK293 SMN2-luciferase splicing reporter, luminescence, 30-36 h | Potency, µM (series often up to 46.1 µM), for inactives: at the highest dose activity change, positive = activation, usual class: activators; further: % of control where 0% means no effect; nearly all actives have a fitted effect of over 55% in size
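HEK293 cells carry an SMN2 minigene-luciferase reporter in which exon 7 inclusion puts luciferase in frame. Cells were seeded at 2000 cells/well, attached for 10-12 hours, then exposed to compounds for 30-36 hours at 37C before ONE-Glo luminescence.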
Starred values were filed as active, the others as inactive; ? = inconclusive; · = no result given; [ ] = another dose, or the depositor's remark. Shown are actives, neighbours in structure and some others; about 7.4% of the full set was active somewhere. The call rests on the fitted dose curve; in most records, active means well fitted curve in the direction sought with a large enough effect; inconclusive means small, poorly fitted or top-dose-only effect, or another doubt; inactive means no such curve, though single readings can be large; an effect the other way counts as inactive or inconclusive. Potency means the concentration at half of the fitted maximal effect.

SMILES	FLuc modulator	ELG1 genotoxic	Rab9 prom act	NPC1 prom act	SMN2 splice up
CCOC(=O)c1cc(NC(=O)c2cnccn2)cc(C(=O)OCC)c1	3%	1%	-5%	0%	3%
CCCSc1nc(N)nc(-c2cccs2)c1C#N	21µM*	14%	16%	3%	17%
COc1ccc(CNCC(=O)Nc2cc(OC)cc(OC)c2)cc1	2%	-3%	5%	-2%	·
CC1CCCN(C(=O)CSc2nnc(-c3cccs3)o2)C1 (stereo not drawn)	21µM*	?	3.5µM*	2.5µM*	·
CC(=O)Nc1ccccc1C(=O)C(=O)Nc1ccccc1	2%	2%	?	?	?
COC1=C/C(=C/c2c(O)c(C#N)c3ccccn23)C=CC1=O	15µM*	15%	0%	-2%	·
CCN(CC)C(=O)Cc1cc(C(=O)O)c2ccccc2n1	4%[2.3 µM]	0%	10%	2%	·
C=CCn1c(C)cc(-c2csc(NC(=O)C3=COCCO3)n2)c1C	9.5µM*	?	1.6µM*	2.2µM*	·
Cc1nn2c(=O)cc(COC(=O)c3cccc(NC(=O)c4cccs4)c3)nc2s1	0%	·	·	·	·
Cc1cccc(/C=N\N=C\c2cccc(C)c2)c1	8.5µM*	16%	25%	?	·
CC(C)C(=O)Nc1ccccc1OCc1cc(=O)n2ccccc2n1	-8%	·	·	·	·
COC(=O)N/N=C\c1c(C)nn(-c2ccccc2)c1Cl	15µM*	?	?	?	?
COc1ccccc1NC(=O)CSc1nnc(-c2nonc2NC(C)=O)n1-c1ccccc1	-1%	·	·	·	·
C[C@]1(CC/C(=C/CO)CO)[C@H](CO)CC[C@@]23COC(=O)C2=CCC[C@@H]31	7%	-1%	4%	1%	·
COc1ccc2cc(-c3ccn[nH]3)ccc2c1	1.3µM*	5.8µM*	1.8µM*	2.2µM*	·
Cc1ccc(/C=C2\SC(=S)N(CCC(=O)NNC(=O)c3ccc(O)cc3)C2=O)cc1	?	2%	-6%	-8%	·
FC(F)Sc1ccc(NC(=S)NC2CCCCC2)cc1	11µM*	?	?	26%	?
CCCC(=O)N1CCN(c2ccc(NC(=O)c3ccc(Br)o3)cc2)CC1	-7%	7%	0%	5%	-3%
COc1ccc(C(=O)Nc2nnc(-c3ccccc3)s2)cc1	-12%	18µM*	1.3µM*	0.79µM*	·
CC12CCC(C(=O)N/N=C/c3ccc(O)cc3)(OC1=O)C2(C)C (stereo not drawn)	6%	-1%	?	-1%	·
CC(C)(C)c1ccc(OCC(=O)N2CCN(c3ccccn3)CC2)cc1	12µM*	-3%	-1%	6%	·
CCc1ccccc1NC(=O)c1ccc(-c2csc(C)n2)cc1	?	?	?	3.5µM*	·
CC(NC(=O)C1CCN(C(=O)c2ccc(F)cc2)CC1)c1ccc(-n2ccnc2)cc1 (stereo not drawn)	1%	-4%	1%	-4%	·
COc1cc(C2c3c(oc4ccccc4c3=O)C(=O)N2c2nccs2)ccc1O (stereo not drawn)	-2%	3%	0%	-1%	·
O=C(COc1ccc(C(=O)c2ccccc2)cc1)NCC1CCCCC1	1%	0%	1%	-1%	-30%
SMILES	FLuc modulator	ELG1 genotoxic	Rab9 prom act	NPC1 prom act	SMN2 splice up
O=C(CCC(=O)Nc1ccccc1Cl)N/N=C/c1c[nH]c2ccccc12	-5%	2%	-5%	-4%	-45%
CN(C)c1cccc(-c2nnc(SCCCC#N)o2)c1	6.7µM*	?	2.2µM*	3.2µM*	11µM*
Cc1ccc2nc(-c3ccc(N4C(=N)SC5CS(=O)(=O)CC54)cc3)sc2c1 (stereo not drawn)	8.5µM*	?	2.8µM*	?	·
COc1ccc(/C=C2\Oc3ccccc3C2=O)cc1	·	2.3µM*	·	·	·
O=C(Nc1ccc2c(c1)CCC2)c1cnccn1	12µM*	6.5µM*	3.2µM*	3.5µM*	13µM*
O=C(C[C@H]1C[C@H](C(=O)N2CCCCC2)[C@@]2(CCc3ccccc3)c3[nH]c4ccc(Cl)cc4c3CCN2C1=O)NCCN1CCOCC1	·	6%	·	·	·
COc1ccc(C(=S)NC2CCCCC2)cc1	12µM*	10%	?	8%	·
COc1ccc2nc(SCC(=O)NC(C)C)[nH]c2c1	0%	22%	24%	22%	-20%
O=C(Cn1c(SCC(=O)N2CCc3ccccc3C2)nc2ccccc21)NC1CCCC1	5%	-1%	5%	3%	11µM*
CC(=O)c1cccc(OCc2cc(C(=O)NCc3nc(C)c(C)s3)no2)c1	17µM*	?	?	?	·
COc1ccc(OCc2nnc(SCC(=O)Nc3ccccc3F)o2)cc1	-15%	1%	3%	5%	·
CC(=O)NC(c1ccco1)c1cc(Br)c2cccnc2c1O (stereo not drawn)	1%	·	-27%	-5%	·
CCCNC(=O)CSc1nc2[nH]ncc2c(=O)[nH]1	-1%	2%	-1%	-4%	2%
Fc1ccc(-c2nnn(Cc3nc4ccccc4s3)n2)cc1	?	?	6%	0%	3%
O=C(COc1ccc2c(c1)OCO2)Nc1ccccc1C(F)(F)F	?	?	?	14%	?
COC(=O)c1cc2oc(C)cc2n1CC(=O)Nc1ccc(C)cc1C	-8%	·	·	·	-2%
COCCNc1ncnc2c1cnn2-c1cc(Cl)ccc1C	-2%	·	·	·	·
COc1ccc(Cn2nnc(C(=O)Nc3ccc4c(c3)OCCO4)c2N)cc1Br	21µM*	10%	13%	-2%	·
O=C(/C=C/c1ccccc1)Nc1cccnc1	6.7µM*	?	2.2µM*	2.2µM*	·
COc1ccc(C(=O)Nc2nc(C)c(C)s2)cc1OC	13µM*	?	?	?	?
O=C(NCc1ccccc1)C1CCN(S(=O)(=O)c2ccc(Cl)cc2)CC1	1%	-1%	0%	0%	·
CCOc1ccccc1NC(=O)CC(c1ccc(F)cc1)N1Cc2ccccc2C1=O (stereo not drawn)	-9%	·	·	·	·
CC1CN(c2ccccc2)c2nc3c(c(=O)[nH]c(=O)n3C)n2C1 (stereo not drawn)	-3%	0%	0%[1.84 µM]	-1%	·
O=C(Nc1cccc2nsnc12)c1ccc2c(c1)OCO2	17µM*	9%	?	?	9%
O=C(Nc1nnc(CC2=CCCCC2)s1)c1cccs1	?	15µM*	?	?	14µM*
O=C(/C=C/c1ccc(O)c(O)c1)OCCc1ccccc1	·	·	-25%[46.1 µM]	-8%[46.1 µM]	16µM*
O=C(NNc1c2ccccc2nc2ccccc12)c1ccc(O)cc1O	13µM*	-1%	-3%	-1%	-3%
O=C(Nc1ccccc1N1CCOCC1)c1cc2c(s1)CCCCC2	4.8µM*	7%	?	27%	·
O=C(COC(=O)C(O)c1ccccc1)c1ccc2c(c1)OCCO2 (stereo not drawn)	1.5µM*	4%	-1%	-5%	-8%
